Compound activity: PubChem, The Scripps Research Institute Molecular Screening Center
HGIII-sPLA2 inh: human group III sPLA2 inhibitors, primary screen, biochemical, QFRET, BODIPY PC-A2 liposome substrate; actives 0.56% (n = 370,000); inhibition, % at 12.2 µM; QFRET BODIPY PC-A2 liposome hydrolysis, fluorescence; Group 3 secretory phospholipase A2 (Homo sapiens), Q9NZ20;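 active = inhibition above mean plus 3 SD of compounds lying within the high and low control bounds, cut at about 19% in these data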;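 note: 0% = median of test compound wells and 100% = no enzyme DMSO wells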
MOR-DOR inv ag: inverse agonists of MOR-DOR heterodimerization, primary screen, cell-based, luminescence. cell-based MOR-DOR heterodimer luminescence, inverse agonism. actives 0.21% (n = 340,000). AID 504357, 2011. inhibition, % at 9.3 µM; in the data active = inhibition above about 22%, passing the limit was not always enough;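 note: 0% = cells with DMSO and 100% = wells without cells with DMSO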
OPRM1-OPRD1 ag: agonists of OPRM1-OPRD1 heterodimerization, primary screen, cell-based, luminescence; actives 0.3% (n = 340,000); cells; activation, % at 9.3 µM; Mu-type opioid receptor (Homo sapiens) + Delta-type opioid receptor (Homo sapiens), …; in the data active = activation above about 18%;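 note: 0% = vehicle-treated cells and 100% = reference agonist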
HTR5A inv ag: HTR5A inverse agonists in luminescence cell assay, primary screen, counter-screen for OPRM1-OPRD1 heterodimer inverse agonist project, full-deck HTS. inhibition, % at 9.3 µM. actives 0.083% (n = 340,000). HTR5A cell line, inverse agonism. 5-hydroxytryptamine receptor 5A (Homo sapiens), P47898; in the data active = inhibition mostly above about 23%, no sharp cut-off; inactive = mostly below about 18%;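 note: 0% = cells with DMSO and 100% = no-cell wells with DMSO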
HTR5A ag: HTR5A agonists in luminescence cell assay, primary screen, counter-screen for OPRM1-OPRD1 heterodimer agonist project, full-deck HTS; AID 504692, 2011; actives 0.61% (n = 340,000); 5-hydroxytryptamine receptor 5A (Homo sapiens), P47898; activation, % at 9.3 µM; cell-based; in the data active = activation mostly above about 9.5%, no sharp cut-off; inactive = mostly below about 7.6%;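 note: 0% = cells with vehicle only and 100% = reference agonist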
m5-HT2A agonist: mouse Htr2a agonists via beta-arrestin recruitment, primary screen, cell-based, luminescence; actives 0.66% (n = 360,000); CHO-K1 mHTR2A beta-arrestin complementation; percent of 30 µM serotonin response; AID 624169, 2012; 5-hydroxytryptamine receptor 2A (Mus musculus), P35363; activation, % at 7.6 µM;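 active = activation above a run cutoff, the mean activation of all tested compounds plus 3 SD, cut at about 14% in these data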;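 note: 0% = plate median of compound wells and 100% = 30 µM serotonin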
Target sequence (P35363 whole entry, looked up): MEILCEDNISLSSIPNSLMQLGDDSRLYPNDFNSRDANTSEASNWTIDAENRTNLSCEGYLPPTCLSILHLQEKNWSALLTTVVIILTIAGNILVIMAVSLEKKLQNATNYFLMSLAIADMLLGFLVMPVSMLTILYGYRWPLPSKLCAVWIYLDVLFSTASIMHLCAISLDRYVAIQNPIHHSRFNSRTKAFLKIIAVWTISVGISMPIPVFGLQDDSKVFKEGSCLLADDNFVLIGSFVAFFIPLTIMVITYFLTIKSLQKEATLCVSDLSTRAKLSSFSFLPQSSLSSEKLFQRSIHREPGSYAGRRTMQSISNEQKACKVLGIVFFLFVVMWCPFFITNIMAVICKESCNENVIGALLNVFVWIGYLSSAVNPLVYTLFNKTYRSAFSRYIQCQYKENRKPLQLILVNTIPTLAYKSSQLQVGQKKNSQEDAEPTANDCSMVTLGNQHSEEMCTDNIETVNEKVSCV
Starred values were filed as active, the others as inactive; · = no result shown. Compounds with a hit are over-represented: about 2.2% of the library has one in this group of screens.

SMILES | HGIII-sPLA2 inh | MOR-DOR inv ag | OPRM1-OPRD1 ag | HTR5A inv ag | HTR5A ag | m5-HT2A agonist
CCOC(=O)[C@@]12CCCC=C1N(CCc1ccc(Cl)cc1)C(=O)[C@H]2CC(=O)N1CCOCC1 | 7.4 | · | · | · | · | ·
CCOC1=C2[C@@H](CN(S(=O)(=O)c3ccccc3)[C@H]2c2ccccc2)[C@H]2C(=O)N(c3ccccc3)C(=O)[C@H]2C1 | -23.7 | · | · | · | · | -4.1
CCOC(=O)c1c(-c2ccc(-c3ccccc3)cc2)csc1NC(=O)CCN1CCOCC1 | -13.4 | -0.6 | 0.1 | -28.6 | 10.9* | 3.0
CC(C)(C)OC(=O)NCCc1ccccc1/C=C/S(=O)(=O)NCc1ccccc1 | -6.3 | · | · | · | · | ·
N#Cc1c(/N=C/C=C/c2ccccc2)sc2c1CCCC2 | 6.7 | -5.0 | 0.9 | -34.3 | -4.5 | 16.3*
Cc1ccc(-c2cc(C(=O)NN=Cc3sccc3C)[nH]n2)cc1C | -13.6 | · | · | · | · | ·
COc1ccccc1N1CCN(C(=O)c2cc3c(C)nn(-c4ccccc4)c3s2)CC1 | 1.3 | · | · | · | · | ·
CNC(=S)N(Cc1cc2cc(OC)c(OC)cc2[nH]c1=O)C1CCCC1 | 3.7 | 5.4 | -1.0 | 21.4 | 13.1* | 0.2
N#Cc1cnn(-c2ccccc2)c1NC(=O)CN1CCOCC1 | -3.2 | · | · | · | · | -4.9
O=C(NCc1ccco1)OC1CCC12CCC(c1ccccc1)CC2 (stereo unspecified) | -6.6 | · | · | · | · | ·
NCCC(=O)Nc1ccc(Cl)cc1C(=O)c1ccc[nH]1 | 6.3 | · | · | · | · | ·
OC(CNCCNc1ncccc1C(F)(F)F)COc1ccc(F)cc1 (stereo unspecified) | -7.1 | -4.9 | 1.0 | -7.5 | 4.2 | -5.4
COCC(C)N1C(=O)Cc2c1nc(N)c1c(N)nc(N3CCN(c4ccccc4F)CC3)c(C#N)c21 (stereo unspecified) | 24.7* | 0.1 | 0.0 | -5.6 | 2.0 | -5.6
COc1ccc(Oc2nccc(-c3ccccc3)c2C#N)cc1 | -14.6 | -0.2 | 0.0 | -15.3 | 11.4* | 0.1
COc1ccc(-c2cc(C(F)(F)F)nc(SCC(=O)NCc3ccco3)n2)cc1OC | -1.3 | 11.8 | -2.1 | -8.3 | 0.9 | 3.2
O=C(CSc1nnc(-c2ccccc2)n1-c1ccccc1)NN=C/C=C\c1ccccc1[N+](=O)[O-] | -0.1 | · | · | · | · | ·
CSc1ccc(/C=C/C(=O)OCC(=O)c2ccc[nH]2)cc1 | 5.9 | -4.7 | 1.3 | 12.9 | 13.1* | 5.0
S=C(Nc1ccc(Cl)cc1Cl)Nc1ccccc1Oc1ccccc1 | · | -14.4 | 2.7 | 6.4 | -1.8 | 1.7
CCN1CCCCC(NC(=O)c2cc(OC)c(OC)c(OC)c2)C1=O (stereo unspecified) | 11.0 | · | · | · | · | ·
COC(=O)[C@]12C[C@H](CC(=O)NCc3ccc(C)o3)C(=O)N(Cc3ccc4c(c3)OCO4)C1=C[C@H](COCc1ccccc1)O[C@@H]2C | -15.7 | · | · | · | · | ·
CC(O)CNc1nc2ccccc2n1-c1ncnc2sc3c(c12)CCC3 (stereo unspecified) | -10.1 | 5.0 | -0.8 | -4.0 | 1.5 | 18.0*
Cc1ccc(S(C)=O)cc1-n1c(=O)n(Cc2ccccc2)c(=O)c2[nH]cnc21 (stereo unspecified) | -1.1 | 69.2* | -12.5 | 54.5* | -13.9 | -26.7
CCOc1ccc(/C=C2\NCCc3cc(OCC)c(OCC)cc32)cc1OCC | -77.7 | · | · | · | · | ·
O=S1(=O)CC2c3ccc(F)cc3CN2CN1Cc1ccccc1 (stereo unspecified) | 1.0 | · | · | · | · | ·
CCCCN(C)c1c2c(nc3ncnn13)CCCC2 | 0.7 | · | · | · | · | ·
SMILES | HGIII-sPLA2 inh | MOR-DOR inv ag | OPRM1-OPRD1 ag | HTR5A inv ag | HTR5A ag | m5-HT2A agonist
O=C(NN=Cc1ccccc1O)C(=O)Nc1ccc(F)cc1 | -7.7 | · | · | · | · | ·
O=S(=O)(c1ccc(Cl)cc1)N(CCCN1CCOCC1)Cc1cccs1 | -4.2 | 13.3 | -2.5 | 5.8 | 10.6* | -2.1
c1ccc2c(c1)ccc1nnc(SCc3ccc4c(c3)OCCO4)n12 | 0.4 | 20.1 | -3.9 | -40.7 | 14.5 | 2.4
O=C(NCC1CCN(Cc2ccccc2F)CC1)Nc1cccc(Br)c1 | -28.9 | -14.8 | 3.2 | -49.1 | 13.8* | -12.5
COc1ccc(NC(=O)N(C)C[C@H]2Oc3c(NC(=O)Nc4ccc(C(F)(F)F)cc4)cccc3C(=O)N([C@H](C)CO)C[C@@H]2C)cc1 | -28.0 | 11.0 | -1.9 | -38.0 | 2.0 | 23.1*
COC(=O)c1c(-n2cnnn2)sc(C)c1C | -0.2 | 11.7 | -2.3 | -16.2 | 12.0* | 9.7
Fc1ccc2nc(Nc3nc4cc5c(cc4s3)OCO5)sc2c1 | 8.3 | -18.0 | 3.7 | 6.3 | 6.0 | -4.0
Cc1ccc(NC(=O)COc2cccc(C)c2C)cc1S(=O)(=O)N1CCCCCC1 | -10.9 | -8.5 | 1.6 | -30.4 | 11.2* | -6.6
c1ccc(-c2ccc(CN3CCN(c4ncccn4)CC3)cc2)cc1 | -5.0 | 2.6 | -0.5 | 17.0 | -7.2 | 16.1*
Cn1c(-c2c(N)n(CCCc3ccccc3)c3nc4ccccc4nc23)nc2ccccc21 | · | -313.2 | 57.9* | 2.9 | 0.6 | -3.6
O=S(=O)(Nc1ccc(-c2ccc3nncn3n2)cc1)c1ccc(Cl)s1 | -13.7 | -7.0 | 1.1 | -5.0 | 10.1* | 6.5
Cc1ccc(NC(=O)OCCCN2C(=O)CCC23CCC(C)CC3)cc1 (stereo unspecified) | 6.7 | · | · | · | · | ·
COC(=O)c1cc2c(c3c4cc(OC)ccc4n(S(=O)(=O)c4ccc(F)cc4)c13)C(=O)N(Cc1ccccc1)C2 | 2.9 | · | · | · | · | ·
CSc1ncccc1C(=O)OCC(=O)NCc1ccccc1 | -0.5 | 12.5 | -3.2 | 12.3 | 12.9* | 5.0
Cc1ccc(C(=O)C2=C(O)C(=O)N(Cc3cccnc3)C2c2ccc(OC(C)C)cc2)o1 (stereo unspecified) | 5.5 | 18.6 | -5.7 | -13.9 | 2.4 | 3.0
COc1cccc(/C=C/c2nc(C#N)c(NCC(C)C)o2)c1 | 0.2 | -8.8 | 1.8 | -46.3 | 12.3* | -1.4
COc1ccc(C(C(=O)NC2CCCCC2)N(C(=O)CCl)c2ccc(OC)cc2)cc1 (stereo unspecified) | · | -348.9 | 65.1* | -111.8 | 49.6* | 8.1
Nc1ccc(C(=O)OCC(=O)N2c3ccccc3Sc3ccccc32)cc1[N+](=O)[O-] | -7.7 | -0.8 | 0.1 | 12.8 | -3.7 | -1.3
CCOC(=O)N1CCC(N(CCN(C)C)C(=S)Nc2cccc(SC)c2)CC1 | -0.4 | 6.2 | -1.2 | -6.5 | 2.4 | 1.9
CC1=NN(c2ccccc2)C(=O)/C1=C/C=C/C=C/N(C)C | 5.7 | 32.9* | -6.2 | 22.2* | -7.9 | -4.2
Cc1ccc(CN2CCCCC(NC(=O)Cc3cccs3)C2=O)cc1 (stereo unspecified) | 5.5 | · | · | · | · | ·
CCCCNC(=O)NCCCN1CCN(c2ccc(F)cc2)CC1 | 3.7 | · | · | · | · | ·
